Screening data as filed in PubChem.
Sampled rows, rich in hits. Any-hit rate of the full collection: about 2.4%.
D2 PAM-1: D2 dopamine receptor (human) potentiation | 340,000 compounds, 0.34% hits | HEK293 T-REx D2, calcium flux, EC20 dopamine potentiation | P14416 | potentiation, % at 10 µM;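 active = potentiation over 3 SD above the plate norm, cut at about 30% in these data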
Target sequence (P14416 whole entry, looked up): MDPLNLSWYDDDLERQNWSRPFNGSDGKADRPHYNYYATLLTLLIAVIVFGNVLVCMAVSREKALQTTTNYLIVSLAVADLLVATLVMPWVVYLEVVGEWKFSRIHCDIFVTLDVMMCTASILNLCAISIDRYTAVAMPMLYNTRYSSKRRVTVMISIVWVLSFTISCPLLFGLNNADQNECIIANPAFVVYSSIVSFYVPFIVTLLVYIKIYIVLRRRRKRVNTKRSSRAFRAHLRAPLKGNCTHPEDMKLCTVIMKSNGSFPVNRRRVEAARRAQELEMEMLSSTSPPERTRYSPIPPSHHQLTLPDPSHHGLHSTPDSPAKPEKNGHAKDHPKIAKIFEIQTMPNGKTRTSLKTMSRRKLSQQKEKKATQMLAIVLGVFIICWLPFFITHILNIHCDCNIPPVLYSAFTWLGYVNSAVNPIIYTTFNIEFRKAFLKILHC
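Using a no-wash calcium dye in inducible, force-coupled HEK293 Trex cells expressing D2, we tracked fluorescence each second for 180 s after compound, then for 180 s after EC20 dopamine to detect augmented signalling.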
D2 PAM-2: positive allosteric modulators of human D2 dopamine receptor. DiscoveRx D2 beta-arrestin cells, luminescence, 90 min; 100% = 57 uM dopamine signal. P14416. AID 624464. 360,000 compounds, 0.23% hits. potentiation, % (no concentration beside the values); in the data active = potentiation above about 50%; inconclusive = mostly about 30% to 49%
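PathHunter D2 cells, attached overnight at 37 deg C, received compound in DMSO plus dopamine at EC20 (50 nM final) for 90 min at 37 deg C. Beta-arrestin recruitment was read as luminescence after 1 h with detection reagent at ambient temperature.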
D2 antag: D2 dopamine receptor (human) antagonism. P14416. inhibition, % at 10 µM. 340,000 compounds, 2% hits. HEK293 TREx D2 cells, calcium flux, dopamine EC80; in the data active = inhibition above about 30%; inactive = below that, where a call was filed
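In this primary screen, negative modulation is detected by tracking calcium flux after an EC80 dopamine challenge in inducible HEK293 T-REx D2 cells preexposed to test compound for 180 s.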
D2 ag-1: agonists of human D2 dopamine receptor (beta-arrestin); DiscoveRx PathHunter D2 beta-arrestin, luminescence, 90 min; 100% = 57 uM dopamine signal; activation, % (test concentration not listed); 360,000 compounds, 0.084% hits; AID 624465; in the data active = activation above about 40%; inconclusive = between about 15% and that limit
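Agonist mode: compounds alone added to overnight-plated D2 PathHunter cells for 90 min at 37 C, with 57 uM final dopamine (EC100) defining full response. Beta-arrestin recruitment detected by chemiluminescent reagent, read after 1 h at ambient temperature.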
D2 ag-2: D2 dopamine receptor (human) agonism | activation, % at 2 µM | AID 485358 | 340,000 compounds, 0.53% hits | HEK293 T-REx D2 cells, calcium flux agonist mode;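 active = activation over 3 SD above normal in the single-dose calcium agonist read, cut at about 30% in these data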
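Tetracycline-induced HEK293 T-REx cells with force-coupled D2 receptor, plated overnight at 30 C, loaded with no-wash calcium dye. After a 10 s baseline, compound was pin-added and calcium flux read kinetically for 180 s; calcium rises flagged agonists.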
Each line names hits and unclear results; the compound was inactive in the other large screens.

CC(C)CN(C(=O)Cn1nnc(-c2ccc(F)cc2)n1)C1CCS(=O)(=O)C1 (stereo not drawn)	D2 antag 55.3
Cc1nnc(N2C(=O)c3oc4ccccc4c(=O)c3C2c2ccc(F)cc2)s1 (stereo not drawn)	none (no result: D2 PAM-2, D2 antag, D2 ag-1)
COc1ccc(CNC(=O)C2CCC(=O)N(CCCN3CCCC3=O)C2)cc1 (stereo not drawn)	none
Cc1c(C2=CCN(S(=O)(=O)c3cccc(Cl)c3)CC2)c2ccccc2n1CC(=O)N1CCCC1	none (no result: D2 PAM-2, D2 antag, D2 ag-1)
N#CCCn1cc(/C=N/N=C2\NC(=O)C(CC(=O)O)S2)c(-c2ccc(F)cc2)n1 (stereo not drawn)	D2 antag 35
O=C(O)c1ccc(-c2ccc(/C=c3/sc4nc5ccccc5n4c3=O)o2)cc1Cl	D2 antag 34, D2 ag-2 48
Cc1ccc(NC2=C(Cl)C(=O)OC2NC(=O)c2ccccc2)cc1 (stereo not drawn)	D2 antag 54.9
Cc1ccc(NC(=O)CS(=O)CC(=O)NC2CCN(Cc3ccccc3)CC2)c(C)c1 (stereo not drawn)	none
O=C(NC1CCN(Cc2ccccc2)CC1)c1ccc(Cl)cc1Cl	D2 antag 61
Cc1ccc(NC(=O)c2c(C)oc3ccc(O)c(CN4CCCCC4)c23)c(C)c1	none (no result: D2 PAM-2, D2 antag, D2 ag-1)
Cc1ccc(CNc2ncnc3cc(Cl)ccc23)cc1	none
COc1ccc(NC(=O)CN2CCN(Cc3ccccc3Cl)S2(=O)=O)cc1Cl	none (no result: D2 PAM-2, D2 antag, D2 ag-1)
O=C1CCC2CN3CCc4c([nH]c5ccccc45)C3CC2C1 (stereo not drawn)	none (no result: D2 PAM-1, D2 antag, D2 ag-2)
COc1ccc(-c2cc3nc(C)c(CCC(=O)Nc4ccccc4C(C)=O)c(C)n3n2)c(OC)c1	none (no result: D2 PAM-2, D2 antag, D2 ag-1)
CCN1CCC[C@H]1CNC(=O)c1c(O)c(Cl)cc(Cl)c1OC	D2 antag 76
O=C(Nc1cccnc1)C1COc2ccccc2O1 (stereo not drawn)	D2 PAM-1 41
COc1cccc(-c2nc(NCC3CCCO3)c3ccccc3n2)c1O (stereo not drawn)	none
COCC(=O)N1CCN(c2cccc(C(F)(F)F)c2)CC1	D2 antag 44
COC(=O)c1[nH]c2cc(OC)ccc2c1NC(=O)CCN1CCN(c2ccccc2)CC1	D2 antag 63
COc1cccc(N2CCN(CC(=O)Nc3ccc(-n4cnnn4)cc3)CC2)c1	none
Cn1cc(Cl)c(C(=O)N/N=C/c2ccc(OS(=O)(=O)c3ccccc3)cc2)n1	D2 PAM-1 40
O=C(Cc1ccccc1)N1CCN(c2ccccc2F)CC1	none
COc1ccc(OC)c(NC(=O)CNC(c2ccccc2)c2ccccc2)c1	D2 antag 31.3
COc1ccc(Cl)cc1NC(=O)CN(C)C(=O)c1ccc(OCc2ccccc2)c(OC)c1	D2 antag 37
COc1ccccc1-c1ccc(/C=C2/C=C(CC(C)C)OC2=O)o1	D2 antag 33
Cc1c(NC(=O)c2cccc3c(Cl)cccc23)cccc1-c1nc2ccccc2o1	none (no result: D2 PAM-2, D2 antag, D2 ag-1)
COc1ccccc1CNC(=O)CCC(=O)N1CC(C)Sc2ccccc21 (stereo not drawn)	D2 antag 32
Cc1cc(C)cc(CSc2ccc(S(=O)(=O)N3CCCC3)cn2)c1	none
CCCc1nnc(SCC(=O)N2CCCCC2C)n1CC1CCCO1 (stereo not drawn)	D2 PAM-1 37.1 (no result: D2 antag, D2 ag-2)
COc1ccc(NC(=S)N(CCCN2CCOCC2)C(C)c2cc3cccc(OC)c3o2)cc1 (stereo not drawn)	D2 antag 35.2
COC(=O)[C@@]1(Cc2ccc(OC)cc2)[C@@H]2[C@@H](CC(=O)[C@H]2CC(=O)C(=O)N(C)C)CN1C(=O)c1ccccc1	none
Cc1ccccc1C(=O)NC1CCN(Cc2ccccc2)CC1	none
C[C@H]1CN([C@@H](C)CO)C(=O)CCCn2cc(nn2)CO[C@@H]1CN(C)C(=O)Nc1ccc(N2CCCCC2)cc1	none (no result: D2 PAM-1, D2 antag, D2 ag-2)
CN(Cc1ccccc1)C(=O)CSc1nc(-c2ccc(F)cc2)cc(C(F)(F)F)n1	none (no result: D2 PAM-2, D2 antag, D2 ag-1)
COc1ccc(S(=O)(=O)N2CCCCC2)cc1NC(=O)Cc1ccsc1	D2 antag 30
COc1ccccc1CN1CCN(Cc2ccc3ccccc3c2)CC1	D2 antag 68
CC(C)(Oc1ccc(Cl)cc1)C(=O)NC1CCN(Cc2ccccc2)CC1	D2 antag 72
CCc1ccc(NC(=O)c2ccc3c(O)c(S(=O)(=O)c4ccc(Cl)cc4)c(=O)[nH]c3c2)cc1	none (no result: D2 PAM-2, D2 antag, D2 ag-1, D2 ag-2)
